The record followed here is PubChem BioAssay AID2685 (National Center for Advancing Translational Sciences (NCATS), 2010).

About 2,100 (0.66%) of roughly 320,000 compounds were called active. Not shown: some 53% with an inconclusive outcome. The call rests on the fitted dose curve; in most records, active means well fitted inhibition curve with a large enough effect in the signal ratio, with a control signal flat (not every such curve was filed as active); inconclusive means small, poorly fitted or top-dose-only effect, or effect the other way, or a change in a side signal; inactive means flat fitted curve, though single readings scatter; the % refers to the signal ratio. For the sample, actives were picked, then their nearest neighbours and some compounds at random.
Potency means the concentration at half of the fitted maximal effect.

The test is described as follows: qHTS Assay for Lipid Storage Modulators in Drosophila S3 Cells.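 On cell number change: cells counted by Cell Tracker Red CMTPX staining in the red channel.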 On lipid storage change, negative = inhibition: on the % scale 0 is the no-effect control and ±100 the full control effect. Conditions: BODIPY lipid droplet fluorescence, 18-24 h, cells fed with added oleic acid; cell number change: measured here: cell count max response; series mostly up to 46.1 µM; lipid storage change, negative = inhibition: at the top concentration. Summed up: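 Drosophila S3 cells loaded with oleic acid (400 uM, as added) and compounds at several concentrations; lipid droplets imaged by 488-nm laser-scanning cytometry, 500–530 nm intensity and object ratio to cell channel. Percent activity normalized to 20 uM Triacsin C.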
A general note: In qHTS, concentration-response curves come from the screen itself.
Regarding `Cc1cc(C)c2[nH]c3nc(SCC(=O)O)nnc3c2c1`, the molecule was classed as inactive and the cell number change was 15.4%.
As for `Cc1cccc(NC(=S)N(CCc2ccncc2)C(C)C)c1C`, the “lipid storage change, negative = inhibition” value was 4.1% (inactive) and the cell number change was -1.71%.
As to `COc1cc(/C=C(/C#N)C(=O)NCc2ccccc2)cc(OC)c1OC`, the molecule was classed as inactive and the cell number change stood at -27.2%.
Turning to `Cc1ccc(C)c(NC(=O)CN(C)C(=O)c2sccc2C)c1`, the Potency is 4.61 µM (active).
In the case of `Cc1ccccc1C(=O)N1CCN(c2ccc(NC(=O)c3cccnc3)cc2)CC1`, the molecule was called inactive and the cell number change was determined as 24.6%.
For `O=C(Cc1ccc(S(=O)(=O)N2CCOCC2)s1)Nc1ccc2c(c1)CCC2`, the “lipid storage change, negative = inhibition” value is -2.06% (inactive) and the cell number change was -23.1%.
With `CSc1ccc(CN2CCCC(N3CCN(c4ccccc4)CC3)C2)cc1` (stereo not drawn), the “lipid storage change, negative = inhibition” value was 12.6% (inactive) and the cell number change was -9.94%.
Consider `CC(=O)Nc1cccc(Oc2ccc3c(c2)C(=O)NC3=O)c1`, for which the “lipid storage change, negative = inhibition” value is -10.3% (inactive) and the cell number change is -4.38%.
As to `COc1ccc(-c2cc(=O)c(C(=O)c3ccc(C)cc3)n[nH]2)cc1`, the “lipid storage change, negative = inhibition” value is 2.45% (inactive) and the cell number change is 14%.
For `CC1=NN(C(N)=S)C(=O)C1N=Nc1ccc(S(N)(=O)=O)cc1` (stereo not drawn) the same measures were -1.77% (inactive) and 3.52%.
As to `CCCN1Cc2cccc(C(=O)NCCCOC(C)C)c2C1=O`, the call was inactive and the cell number change was 2.03%.
On the same counts, the results for `O=C(Nc1ccc(Cl)cc1)Nn1cnnc1` are “inactive” and 8.74%.
As to `Cc1ccc(-c2cc(-c3ccccc3)c(C#N)c(Br)n2)cc1`, the “lipid storage change, negative = inhibition” value is 6.63% (inactive) and the cell number change stood at -11.3%.
For `Cc1cc(NC(=O)CN2C(=O)NC3(CCC(C)CC3)C2=O)no1` (stereo not drawn) the same measures were 2.19% (inactive) and 5.62%.
As for `Cc1cccc(N2CCN(S(=O)(=O)c3ccc4c(c3)CCCN4C(=O)C3CCC3)CC2C)c1` (stereo not drawn), the “lipid storage change, negative = inhibition” value was 6.82% (inactive) and the cell number change is -10.2%.
Take `Cc1cc(C)cc(NC(=O)CN2CCN(c3ccccn3)CC2)c1`: the Potency is 16.4 µM (active) and the cell number change was -2.33%.
With `CCCCn1c(CCNC(=O)c2ccco2)nc2ccccc21`, the “lipid storage change, negative = inhibition” value was -21.9% (inactive) and the cell number change was 8.05%.
With `O=C(COC(=O)/C=C/c1cccc(F)c1)Nc1ncccn1`, the outcome was inactive and the cell number change was -0.367%.
Turning to `O=c1oc(-c2cccs2)nc2scc(-c3cccs3)c12`, the Potency is 14.6 µM (active) and the cell number change is -10.7%.
Regarding `CC(C)(C)c1cc(C(=S)N2CCN(CCO)CC2)cc(C(C)(C)C)c1O`, the outcome was inactive.
For `Cc1ccsc1C(=O)OCC(=O)NC1CCCC1`, the Potency was 0.517 µM (active) and the cell number change worked out at -11%.
For `CN1CCN(S(=O)(=O)c2cccc(C(=O)Nc3cc(C(F)(F)F)ccc3N3CCCC3)c2)CC1`, the “lipid storage change, negative = inhibition” value was 15.5% (inactive) and the cell number change was 1.88%.
For `COc1ccc(N(C(=O)Cc2cccs2)C(C(=O)NC2CCCC2)c2ccncc2)cc1OC` (stereo not drawn), the result was inactive and the cell number change worked out at 16.1%.
Turning to `COc1ccc(NC(=O)c2cc(S(=O)(=O)N3CCOCC3)cn2C)cc1Cl`, the “lipid storage change, negative = inhibition” value is -17.2% (inactive) and the cell number change was -8.07%.
`CN(C)CCCNCCCNC(=O)/C(=N\O)c1ccccn1`: the “lipid storage change, negative = inhibition” value was 1.85% (inactive) and the cell number change stood at 11.1%.
For `O=C1c2cccc3cccc(c23)C(=O)N1CC1CCN(S(=O)(=O)c2ccc(F)cc2)CC1` the same measures were 0.656% (inactive) and 1.3%.
With `COc1ccc(-c2cc(C(=O)O)[nH]n2)cc1OC`, the Potency is 18.4 µM (active) and the cell number change is -22.4%.
Take `CCC(C)NC(=O)CN1C(=O)C(CC)Sc2ccccc21` (stereo not drawn): the molecule was classed as inactive and the cell number change was -9.92%.
For `O=C(Nc1nnc(-c2ccccc2)s1)c1cccc(S(=O)(=O)N2CCOCC2)c1`, the “lipid storage change, negative = inhibition” value is 0.191% (inactive) and the cell number change is -9.5%.
In the case of `O=C(Nc1nccs1)c1cccc(S(=O)(=O)N2CCOCC2)c1`, the “lipid storage change, negative = inhibition” value was 15.5% (inactive) and the cell number change amounted to 0.981%.
For `COC(=O)c1cc(C)sc1NC(=O)CN1CCN(C(=O)c2ccco2)CC1`, the Potency is 1.84 µM (active) and the cell number change is 3.78%.
Take `CCC(C(=O)NCc1ccco1)N(C(=O)CNS(=O)(=O)c1ccc(F)cc1)c1ccccc1F` (stereo not drawn): the “lipid storage change, negative = inhibition” value was -15.5% (inactive) and the cell number change turned out to be -1.9%.
For `COc1cc(NC(=O)C2CC(c3c(F)cccc3Cl)=NO2)cc(OC)c1OC` (stereo not drawn), the Potency is 11.6 µM (active) and the cell number change was -15.1%.
With `O=P(c1ccccc1)(c1ccccc1)C(O)c1ccncc1` (stereo not drawn), the “lipid storage change, negative = inhibition” value is 15.5% (inactive) and the cell number change stood at 15.4%.
Consider `c1ccc(-c2csc3ncnc(NCC4COc5ccccc5O4)c23)cc1` (stereo not drawn), for which the Potency is 1.84 µM (active) and the cell number change came to -33.8%.
For the molecule `CCOCCCn1c(SCC(=O)NC(C)(C)C)nc2ccccc2c1=O`, the “lipid storage change, negative = inhibition” value is 29.5% (inactive) and the cell number change is -4.14%.
As for `CCc1ccc(C(=O)NNC(=O)c2ccc(OCC(=O)N3CCOCC3)c(OC)c2)cc1`, the “lipid storage change, negative = inhibition” value was -4.56% (inactive) and the cell number change is -13.6%.
For `O=C(c1ccc(-n2cncn2)c([N+](=O)[O-])c1)N1CCN(c2cccc(Cl)c2)CC1` the same measures were -19.8% (inactive) and 25.4%.
For `Cc1ccccc1S(=O)(=O)Cc1ccc(C(=O)NCCCN2CCCC2)o1` the same measures were 1.07% (inactive) and 13.9%.
Regarding `O=C(OC1CCOC1=O)c1cc(-c2cccc(Br)c2)nc2ccccc12` (stereo not drawn), the “lipid storage change, negative = inhibition” value is 4.32% (inactive) and the cell number change was determined as 21.7%.
For `COc1ccc2c(c1)C(=O)N(c1ccc(C)cc1)C(=O)C2` the same measures were -3.58% (inactive) and 11.1%.
Take `COc1cc(C(=O)NCCN2C(=O)S/C(=C\c3ccc(F)cc3)C2=O)ccc1OCC(=O)N1CCOCC1`: the “lipid storage change, negative = inhibition” value was 2.92% (inactive) and the cell number change worked out at 15.3%.
With `COc1ccc(CCNC(=O)Cn2cccc2C(=O)c2ccccc2C)cc1OC`, the Potency was 20.6 µM (active) and the cell number change is -20.4%.
For `Cc1ccc(-n2c(C)cc(C(=O)CN3CCOCC3)c2C)cc1C`, the “lipid storage change, negative = inhibition” value is -17% (inactive) and the cell number change came to -2.77%.
On the same counts, the results for `C=CCN(C(=O)Cn1c(C(=O)OC)cc2oc(C)cc21)c1ccccc1` are -6.54% (inactive) and -13%.
